Source: PubChem (Broad Institute)
mut p53 SMM: binders of human mutant p53; small molecule microarray binding, anti-GST fluorescence; calls only; 17,000 compounds, 0.4% hits; AID 624136;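 active means compounds whose four printed spots each glow above background more than chance allows, each with a p-value under 7%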
STAT3 binder: binds human STAT3 on microarray; P40763; Small molecule microarray, His-STAT3 binding, anti-His fluorescence; calls only; 17,000 compounds, 0.2% hits; AID 624138;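 active means compounds whose four printed spots each show fluorescence over background unusually high for their array block, chance value under 7%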
NFkB SMM: NF-kappa-B p105 (human) binding | P19838 | Small molecule microarray, anti-His fluorescence binding | calls only | 17,000 compounds, 1.3% hits | AID 624139;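 active means spot fluorescence over background significantly raised, with a chance value under 7% in all four replicate spots of the compound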;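 further: probe protein is his-tagged human p50 processed subunit at 1 µg/ml; raw spot fluorescence signals with no normalization applied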
Target sequence (P19838 1-433 limits assumed): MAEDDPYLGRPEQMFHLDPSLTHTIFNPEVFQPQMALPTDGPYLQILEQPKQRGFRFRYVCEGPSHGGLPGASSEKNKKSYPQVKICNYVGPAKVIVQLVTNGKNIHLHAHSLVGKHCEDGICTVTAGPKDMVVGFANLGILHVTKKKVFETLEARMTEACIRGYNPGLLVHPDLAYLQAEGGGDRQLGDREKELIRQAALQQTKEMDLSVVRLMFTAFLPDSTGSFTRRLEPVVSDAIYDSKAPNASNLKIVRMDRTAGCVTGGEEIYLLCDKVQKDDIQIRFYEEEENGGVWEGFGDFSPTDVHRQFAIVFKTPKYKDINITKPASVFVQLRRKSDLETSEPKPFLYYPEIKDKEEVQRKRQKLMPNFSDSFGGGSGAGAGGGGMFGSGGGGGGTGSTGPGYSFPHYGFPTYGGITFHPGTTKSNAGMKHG
c-Myc SMM: binds human c-Myc on microarray | small molecule microarray, His-c-Myc binding, anti-His fluorescence | calls only | 17,000 compounds, 1.5% hits;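 active means spot fluorescence over background with P-value below 7% in all four replicate spots, showing protein binding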;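 further: score is binary with 100 for all four spots passing and 0 otherwise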
Numbers without * were called inactive. In the library only some 2.4% were active in any assay of this set; here they are far more common.

For C[C@H]1CN([C@@H](C)CO)C(=O)Cc2cc(NC(=O)Nc3ccc(F)cc3)ccc2O[C@H]1CN(C)CC1CC1 the results were mut p53 SMM inactive, STAT3 binder active, NFkB SMM inactive and c-Myc SMM inactive.
`CCc1ccc(NC(=O)CSc2nc(C)cc(C)n2)cc1` gave mut p53 SMM inactive, STAT3 binder inactive, NFkB SMM inactive and c-Myc SMM inactive.
For NC(=O)[C@@H]1[C@H]2C(=O)O[C@H](c3ccccc3)[C@H](c3ccccc3)N2[C@H](c2ccccc2OCCO)[C@@]12C(=O)Nc1ccc(C#CC3=CCCCC3)cc12 the results were mut p53 SMM inactive, STAT3 binder inactive, NFkB SMM inactive and c-Myc SMM inactive.
`COc1c(C=O)c(O)cc2c1C(=O)c1ccccc1C2=O` gave mut p53 SMM inactive, STAT3 binder inactive, NFkB SMM inactive and c-Myc SMM active.
For O=C1C[C@@](C(=O)NCc2ccccc2)(c2ccc([N+](=O)[O-])cc2)[C@@H](c2ccc(CO)cc2I)N1CC12CC3CC(CC(C3)C1)C2 the results were mut p53 SMM inactive, STAT3 binder inactive, NFkB SMM inactive and c-Myc SMM inactive.
`C/C=C/C/C=C/CCC(=O)[C@H]1O[C@H]1C(N)=O` gave mut p53 SMM inactive, STAT3 binder inactive, NFkB SMM active and c-Myc SMM inactive.
C[C@@H]1CCCCO[C@@H](CN(C)C(=O)Nc2ccc(C(F)(F)F)cc2)[C@H](C)CN([C@H](C)CO)C(=O)c2cc(NS(C)(=O)=O)ccc2O1 was read as mut p53 SMM inactive, STAT3 binder inactive, NFkB SMM inactive and c-Myc SMM inactive.
`Cc1cc(C)n2nc(NCc3cccc([N+](=O)[O-])c3)nc2n1` gave mut p53 SMM inactive, STAT3 binder inactive, NFkB SMM inactive and c-Myc SMM inactive.
`C=C1CC[C@@]2(OC1)O[C@H]1CC3[C@@H]4CC=C5C[C@H](O[C@@H]6OC[C@H](O)[C@H](O)[C@H]6O[C@@H]6O[C@@H](C)[C@H](O)[C@@H](O)[C@H]6O)C[C@@H](O)[C@]5(C)C4CC[C@]3(C)[C@H]1[C@@H]2C` (some centres not stated) gave mut p53 SMM inactive, STAT3 binder inactive, NFkB SMM active and c-Myc SMM active.
`C[C@@H]1CN([C@@H](C)CO)C(=O)c2cc(NC(=O)Nc3ccc(C(F)(F)F)cc3)ccc2O[C@@H](C)CCCCO[C@H]1CN(C)Cc1ccc(C(F)(F)F)cc1` gave mut p53 SMM inactive, STAT3 binder inactive, NFkB SMM active and c-Myc SMM inactive.
C[C@H](CO)N1C[C@H](C)[C@H](CN(C)S(=O)(=O)c2cccs2)OCCCC[C@H](C)Oc2ccc(NC(=O)c3ccncc3)cc2C1=O was read as mut p53 SMM inactive, STAT3 binder inactive, NFkB SMM active and c-Myc SMM inactive.
C[C@@H]1CCCCO[C@H](CN(C)C(=O)C2CCCCC2)[C@H](C)CN([C@@H](C)CO)C(=O)c2cc(NS(=O)(=O)c3cccs3)ccc2O1 was read as mut p53 SMM inactive, STAT3 binder active, NFkB SMM inactive and c-Myc SMM inactive.
`OCCN(CCO)Cc1ccc(Br)cc1` gave mut p53 SMM active, STAT3 binder inactive, NFkB SMM inactive and c-Myc SMM inactive.
Cc1ccc(S(=O)(=O)N(C)C[C@H]2OCCCC[C@H](C)Oc3ccc(NC(=O)NC4CCCCC4)cc3C(=O)N([C@H](C)CO)C[C@H]2C)cc1 was read as mut p53 SMM active, STAT3 binder inactive, NFkB SMM inactive and c-Myc SMM active.
For C[C@H]1CCCCO[C@@H](CN(C)CC2CCCCC2)[C@@H](C)CN([C@@H](C)CO)C(=O)c2cc(NC(=O)C3CCCCC3)ccc2O1 the results were mut p53 SMM inactive, STAT3 binder inactive, NFkB SMM active and c-Myc SMM inactive.
For CC(C)NC(=O)N(C)C[C@@H]1OCCCC[C@H](C)Oc2ccc(NC(=O)Nc3ccc(C(F)(F)F)cc3)cc2C(=O)N([C@H](C)CO)C[C@@H]1C the results were mut p53 SMM inactive, STAT3 binder inactive, NFkB SMM active and c-Myc SMM active.
`C[C@H](CO)N1C[C@H](C)[C@H](CN(C)C(=O)Nc2ccccc2)Oc2ncc(-c3cccc(C(F)(F)F)c3)cc2C1=O` gave mut p53 SMM inactive, STAT3 binder inactive, NFkB SMM active and c-Myc SMM active.
`COC(=O)CSc1nnc(-c2cc(OC)c(OC)c(OC)c2)n1C` gave mut p53 SMM inactive, STAT3 binder inactive, NFkB SMM inactive and c-Myc SMM inactive.
COc1ccc(Cl)cc1NC(=S)NCCCN1CCCC1=O was read as mut p53 SMM inactive, STAT3 binder inactive, NFkB SMM inactive and c-Myc SMM active.
`CCCN(C)C[C@H]1OCCCC[C@@H](C)Oc2ccc(NS(=O)(=O)c3ccc(Cl)cc3)cc2C(=O)N([C@@H](C)CO)C[C@H]1C` gave mut p53 SMM inactive, STAT3 binder inactive, NFkB SMM inactive and c-Myc SMM inactive.
`CC(C)Nc1cccnc1N1CCN(C(=O)c2cc3cc(O)ccc3[nH]2)CC1` gave mut p53 SMM inactive, STAT3 binder inactive, NFkB SMM inactive and c-Myc SMM inactive.
C=C1[C@@H]2CC[C@H]3[C@@]4(C)C(C[C@H](OC(=O)[C@]5(C)O[C@@H]5C)[C@]3(C2)[C@@H]1OC(C)=O)[C@](C)(C(=O)OC)CC[C@H]4OC(C)=O (some centres not stated) was read as mut p53 SMM inactive, STAT3 binder inactive, NFkB SMM inactive and c-Myc SMM inactive.
Screening C[C@@H]1CN([C@@H](C)CO)C(=O)c2cc(N(C)C)ccc2O[C@@H](C)CCCCO[C@H]1CN(C)C(=O)Nc1cccc2ccccc12 returned mut p53 SMM inactive, STAT3 binder inactive, NFkB SMM inactive and c-Myc SMM active.
COc1cccc(CN2CCN(C(=O)c3cc(-c4ccccn4)nc4ccc(Cl)cc34)CC2)c1 was read as mut p53 SMM active, STAT3 binder inactive, NFkB SMM inactive and c-Myc SMM inactive.
`Clc1ccc2nc(NCc3ccccn3)nc(-c3ccccc3)c2c1` gave mut p53 SMM inactive, STAT3 binder inactive, NFkB SMM inactive and c-Myc SMM inactive.
`COc1ccc2ccc(=O)oc2c1C(OC(C)=O)C(=O)C(C)C` (configuration not stated) gave mut p53 SMM inactive, STAT3 binder inactive, NFkB SMM inactive and c-Myc SMM inactive.
Cc1ccc(C(=O)CC(C(=O)O)n2ccc(C)n2)cc1 (configuration not stated) was read as mut p53 SMM inactive, STAT3 binder inactive, NFkB SMM active and c-Myc SMM active.
Cc1cc(=O)[nH]c(SC(C)C(=O)Nc2cccc(Cl)c2)n1 (configuration not stated) was read as mut p53 SMM inactive, STAT3 binder inactive, NFkB SMM inactive and c-Myc SMM inactive.
Screening CO[C@H]1/C=C\O[C@@]2(C)Oc3c(C)c(O)c4c(O)c(c(/C=N/N5CCN(C)CC5)c(O)c4c3C2=O)NC(=O)/C(C)=C\C=C[C@H](C)[C@H](O)[C@@H](C)[C@@H](O)[C@@H](C)[C@H](OC(C)=O)[C@@H]1C returned mut p53 SMM inactive, STAT3 binder inactive, NFkB SMM inactive and c-Myc SMM inactive.
COC(=O)c1ccccc1NC(=O)C(C)Oc1ccccc1 (configuration not stated) was read as mut p53 SMM inactive, STAT3 binder inactive, NFkB SMM inactive and c-Myc SMM inactive.
